High-throughput results: PubChem BioAssay, National Center for Advancing Translational Sciences (NCATS)
A selection: hits, their analogues and other compounds. The true share with any hit is near 17%.
TDP1 cell noCPT: qHTS for Inhibitors of human tyrosyl-DNA phosphodiesterase 1 (TDP1): qHTS in cells in absence of CPT | DT40 Tdp1-/- hTDP1 cells, no CPT, ATP luminescence, 48 h | Potency, µM (highest dose often 46.2 µM), actives largely listed as inhibitors | actives 15% (n = 420,000); also: nearly all actives have a fitted effect of over 55% in size
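Stably hTDP1-transfected Tdp1-null chicken DT40 cells were treated with library compounds minus camptothecin and grown for at least 48 hr at 37 °C, after which cellular ATP was quantified by luminescence.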
DT40 TDP1 CPT: growth inhibition of DT40 Tdp1-/-;hTDP1 cells with camptothecin (screen for TDP1 inhibitors); chicken DT40 Tdp1-/-;hTDP1 cells + 20 nM CPT, ATP luminescence, 48 h; Potency, µM (titrated, usually from 46.2 µM), most hits filed as inhibitors; actives 12% (n = 420,000); AID 686979; also: nearly all actives have a fitted effect of over 55% in size
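Chicken DT40 Tdp1-/- cells complemented with human TDP1, 400 cells/well, exposed to compounds plus 20 nM camptothecin for at least 48 h at 37 C; viability read as ATP content by CellTiter-Glo luminescence.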
HT1080-NT tox: kills 2HG-producing HT-1080-NT fibrosarcoma cells; HT-1080-NT fibrosarcoma viability, CellTiter-Glo ATP luminescence, 48 h; Potency, µM (titrated, usually from 46.1 µM), usual class: cytotoxic; AID 686970; actives 1.6% (n = 360,000);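 also: NT is the 2HG producing partner of a matched IDH1 knockdown line; nearly all actives have a fitted effect of over 55% in size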
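HT-1080-NT fibrosarcoma cells (2HG-overproducing), 750 cells/well in RPMI with 5% FBS, dosed after 2 h and incubated 48 h at 37C. CellTiter-Glo luminescence normalized to DMSO and no-cell wells; concentration-response curves fitted and classed.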
HepG2 viability: kills HepG2 cells in TGF-b inhibitor counter-screen; HepG2 CAGA-GFP viability, ATP luminescence, 18 h; actives 0.76% (n = 410,000); Potency, µM (highest dose often 46.1 µM), most hits filed as cytotoxic; AID 588856
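HepG2 CAGA-GFP cells (1000/well, DMEM with 1% FBS) received compound, then TGF-beta at 500 pg/mL final, and were incubated 18 hours at 37 degrees C. Viability was read by CellTiter-Glo luminescence. Media-only wells were set as complete cell-killing and DMSO as no toxicity.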
TGFb SMAD3 inh: blocks TGF-b signaling; HepG2 CAGA-GFP TGF-b/SMAD3 reporter, GFP fluorescence, 18 h; TGF-beta stimulated, 500 pg/mL final; Potency, µM (doses to about 46.1 µM), hits mostly inhibitors; actives 1.2% (n = 410,000); AID 588855; also: nearly all actives have a fitted effect of over 65% in size
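Per well, imaged GFP fluorescence of HEPG2 CAGA-GFP cells gives the signal; cells get compound, then TGF-beta (500 pg/mL final), 18 h at 37 degrees C; %Activity versus -TGF-beta and +DMSO controls.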
HT1080 IDH1KD tx: HT-1080 IDH1 knockdown cell toxicity (counter line); Potency, µM (top dose mostly 46.1 µM), actives largely listed as cytotoxic; actives 2% (n = 360,000); HT-1080 IDH1 knockdown viability, ATP luminescence, 48 h
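IDH1KD HT-1080 cells, 750/well, RPMI + 5% FBS; compound pinned after 2 h settling; 48 h, 37 °C; CellTiter-Glo luminescence; % activity normalised to DMSO and no-cell wells; curves fitted, classed by r2 and efficacy.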
Of the large screens only hits and unclear results are named; the others gave an inactive call. Calls follow the shape of the dose curve; as a rule, active = well fitted curve in the direction sought with a large enough effect; inconclusive = small, poorly fitted or top-dose-only effect, or another doubt; inactive = no such curve, though single readings can be large; an effect the other way counts as inactive or inconclusive.

Fc1ccc(C(c2ccc(F)cc2)N2CCN(C/C=C/c3ccccc3)CC2)cc1	TDP1 cell noCPT 23µM, DT40 TDP1 CPT 3.7µM, HT1080-NT tox inconclusive, HepG2 viability 6.3µM, TGFb SMAD3 inh inconclusive, HT1080 IDH1KD tx inconclusive
O=C(COc1ccc([N+](=O)[O-])cc1)Nc1ccc2[nH]c(=O)[nH]c2c1	none
Cc1ccccc1S(=O)(=O)N1C(c2ccc(Cl)cc2)CC=C(C(=O)O)C1c1cccc(Cl)c1 (centres undefined)	none (no result: HepG2 viability, TGFb SMAD3 inh)
CCOC(=O)CSc1nc2cc(C)ccc2cc1C#N	TDP1 cell noCPT 10µM, DT40 TDP1 CPT 13µM
COc1ccc(OCCNC(=S)Nc2cccc3ccccc23)cc1	TDP1 cell noCPT 23µM, TGFb SMAD3 inh inconclusive, HT1080 IDH1KD tx inconclusive
CC(=O)Nc1cccc(-c2ccnc3c2CC(C(=O)NCc2ccncc2)O3)c1 (centres undefined)	none
Cc1ccc(OCCC(=O)Nc2ccc(F)c(Cl)c2)cc1	none
CCOC(=O)CSc1nc2ccc(C)cc2cc1C#N	none
CC(C)c1ccc(C2N3CC4([N+](=O)[O-])CN2CC([N+](=O)[O-])(C3)C4(C)C)cc1 (centres undefined)	TDP1 cell noCPT inconclusive, DT40 TDP1 CPT 8.2µM
Cc1ncc2c(c1CNS(=O)(=O)N(C)C)CCN(C(=O)c1[nH]c3ccc(Cl)cc3c1C)C2	TDP1 cell noCPT inconclusive (no result: HT1080-NT tox, HepG2 viability, TGFb SMAD3 inh, HT1080 IDH1KD tx)
COc1c(Cl)cc(Cl)cc1C(=O)Nc1ccc(NC(=O)c2cccs2)cc1	TDP1 cell noCPT 16µM, DT40 TDP1 CPT inconclusive, HT1080-NT tox inconclusive
C[C@]12c3[nH]c4ccccc4c3CCN1C(=O)C(CC(=O)NCC13CC4CC(CC(C4)C1)C3)C[C@@H]2C(=O)N1CCOCC1 (some centres undefined)	TDP1 cell noCPT 23µM, DT40 TDP1 CPT 16µM, TGFb SMAD3 inh inconclusive
COc1ccccc1N1CCN(C(=O)CSc2nc3ccccc3nc2Cc2ccccc2)CC1	TDP1 cell noCPT 23.1µM, DT40 TDP1 CPT 23.1µM (no result: HT1080-NT tox, HT1080 IDH1KD tx)
Cc1nc2ccc(NC(=O)c3cc(S(=O)(=O)N4CCOCC4)ccc3C)cc2s1	TDP1 cell noCPT 23.1µM, DT40 TDP1 CPT inconclusive, TGFb SMAD3 inh inconclusive
O=C(NCC(c1cccnc1)N1CCOCC1)c1cccc(Cl)c1 (centres undefined)	none
O=C(CNC(=O)c1ccccc1F)N/N=C/c1cc(Br)ccc1OCc1ccccc1	TDP1 cell noCPT 23µM, DT40 TDP1 CPT inconclusive
C=CCC[C@@H](Cc1ccc(F)cc1)C(=O)OC[C@H](Cc1c[nH]c2ccccc12)NC(=O)[C@H](CC=C)CC(=O)N(CCO)Cc1ccccc1	TDP1 cell noCPT 21µM, DT40 TDP1 CPT 15µM, HT1080-NT tox inconclusive, TGFb SMAD3 inh inconclusive, HT1080 IDH1KD tx inconclusive
COc1cc(NC2c3ccccc3C(=O)N2Cc2ccccc2)cc(OC)c1OC (centres undefined)	TDP1 cell noCPT inconclusive, DT40 TDP1 CPT inconclusive
COc1ccc(OC)c(NC(=O)c2ccc(-n3cccn3)nc2)c1	TDP1 cell noCPT inconclusive, DT40 TDP1 CPT inconclusive
CCOc1ccc(S(=O)(=O)N(C)CC(=O)NCc2ccco2)cc1	none
O=C(CCCN1C(=O)NC2(CCCC2)C1=O)Nc1cccc(S(=O)(=O)N2CCOCC2)c1	none
Cc1ccc(C)c(Cn2c(CN(C)Cc3ccccc3)nc3c2c(=O)n(C)c(=O)n3C)c1	TDP1 cell noCPT 14.6µM, DT40 TDP1 CPT 18.4µM, TGFb SMAD3 inh inconclusive
CCCCN(CC)CCCn1cnc2c([nH]c3ccc(Cl)cc32)c1=O	TDP1 cell noCPT 20.6µM, DT40 TDP1 CPT 20.6µM (no result: HT1080-NT tox, HT1080 IDH1KD tx)
O=C(NCCN1CCC(Cc2ccccc2)CC1)C1CCN(S(=O)(=O)N2CCC3(CC2)OCCO3)CC1	TDP1 cell noCPT 18µM, DT40 TDP1 CPT 15µM
Cc1cccc(C(=O)Nc2nnc(-c3ccncc3)o2)c1	none
